Laboratory results reported in PubChem BioAssay (NCI).
Compounds without any hit were thinned out: in the full panel of roughly 83,000, 20% have a hit.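 Cell lines were cultured in 96-well plates, exposed to a single compound concentration, and assessed for percent growth 48 hours later.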 Values without a mark were called inactive. Active and inactive are the calls of the source. The calls were made as follows: active = growth percent below 10; inactive = the rest.

Assays:
Test in all cases: NCI-60 one-dose screen, 48 h (100 = growth as untreated, 0 = no growth, -100 = all killed)
Conditions in all cases: 10 µM unless noted
DU-145 prostate = test system: DU-145 prostate
K-562 leukemia = test system: K-562 leukemia
MALME-3M melanoma = test system: MALME-3M melanoma
MDA-MB-231 breast = test system: MDA-MB-231 breast
RXF 393 renal = test system: RXF 393 renal
SF-268 CNS = test system: SF-268 CNS
SF-295 CNS = test system: SF-295 CNS
SF-539 CNS = test system: SF-539 CNS
UACC-257 melanoma = test system: UACC-257 melanoma
M14 melanoma = test system: M14 melanoma
HCT-15 colon = test system: HCT-15 colon
HT29 colon = test system: HT29 colon
SNB-75 CNS = test system: SNB-75 CNS
SNB-19 CNS = test system: SNB-19 CNS
U251 CNS = test system: U251 CNS
PC-3 prostate = test system: PC-3 prostate
SK-MEL-5 melanoma = test system: SK-MEL-5 melanoma
UACC-62 melanoma = test system: UACC-62 melanoma
LOX IMVI melanoma = test system: LOX IMVI melanoma
SK-MEL-28 melanoma = test system: SK-MEL-28 melanoma

Compound | growth (DU-145 prostate) | growth (K-562 leukemia) | growth (MALME-3M melanoma) | growth (MDA-MB-231 breast) | growth (RXF 393 renal) | growth (SF-268 CNS) | growth (SF-295 CNS) | growth (SF-539 CNS) | growth (UACC-257 melanoma) | growth (M14 melanoma) | growth (HCT-15 colon) | growth (HT29 colon) | growth (SNB-75 CNS) | growth (SNB-19 CNS) | growth (U251 CNS) | growth (PC-3 prostate) | growth (SK-MEL-5 melanoma) | growth (UACC-62 melanoma) | growth (LOX IMVI melanoma) | growth (SK-MEL-28 melanoma)
O=C1C=CC2(NN=C(c3ccccc3)N2c2cccc(Cl)c2)C(Cl)=C1 (stereo not given) | 103% | 28.6% | 107% | 61.6% | 92.4% | 74.9% | 76.7% | 96.8% | 78.4% | 84.7% | 79.6% | 87.8% | 82% | 94.3% | 84.6% | 58.3% | 91.8% | 44.3% | 71.2% | 111%
COc1ccc(F)c(F)c1C(=O)c1cnc(NC2CCN(S(C)(=O)=O)CC2)nc1N | 10.3% | 5.89% (active) | -28.3% (active) | 2.97% (active) | -62% (active) | 6.42% (active) | 8.69% (active) | -33.8% (active) | -28% (active) | -23.6% (active) | 3.08% (active) | -25.5% (active) | -66.1% (active) | 12.6% | 0.678% (active) | 0.205% (active) | -42.1% (active) | -44.5% (active) | 6.39% (active) | -35.3% (active)
COc1cc(OC)c(/C=C/S(=O)(=O)Cc2ccc(OC)c(NCC(=O)O)c2)c(OC)c1 | 7.91% (active) | 8.38% (active) | 54.6% | 39.7% | 36.9% | 30.3% | 15.5% | -17.1% (active) | 48.7% | 12.6% | 11.8% | 0.285% (active) | 18.2% | 29.4% | 11.4% | 21.9% | -12.1% (active) | 37.4% | 16% | 65.9%
CCN(CC)CCNC(=O)c1c(C)[nH]c(/C=C2\C(=O)Nc3ccc(F)cc32)c1C | 33.2% | -22.3% (active) | -82.6% (active) | 0.117% (active) | -71.4% (active) | 39.6% | 67.3% | -88.8% (active) | -40.4% (active) | -77% (active) | 11% | -53.9% (active) | 18.2% | 9.51% (active) | -79.3% (active) | 21.6% | -98% (active) | -63.6% (active) | -81.9% (active) | -69.1% (active)
Cc1cc([C@@H](C)Nc2ccccc2C(=O)O)c2nc(N3CCOCC3)cc(=O)n2c1 | 57.2% | 66.9% | 40.7% | 60.3% | -21.1% (active) | 47.6% | 9.97% (active) | 19.7% | 32.8% | 45.9% | 44.5% | 35.9% | -19.5% (active) | 52.8% | 55.4% | 30.5% | 52.5% | 14% | 30.1% | 43.9%
COC(=O)[C@@H](NC(=O)[C@@H](OC)[C@@H]1Cc2cc3cc(OC4CC(OC5CC(O)C(O)C(C)O5)C(O)C(C)O4)c(C)c(O)c3c(O)c2C(=O)[C@H]1OC1CC(OC2CC(OC3CC(C)(O)C(O)C(C)O3)C(O)C(C)O2)C(O)C(C)O1)C(C)C (stereo not given in full) | 7.21% (active) | 5.81% (active) | -12.3% (active) | 10.9% | -68% (active) | 6.33% (active) | -32.5% (active) | -22.4% (active) | 3.21% (active) | 5.18% (active) | 23.9% | 6.32% (active) | -24.3% (active) | 8.43% (active) | -28.1% (active) | 18.8% | -74.3% (active) | -65.1% (active) | -76.2% (active) | -1.86% (active)
CC(=O)C1=C(C)NC(SCc2nnc(-c3ccc(C)cc3)o2)=NC1c1ccc(F)cc1 (stereo not given) | 107% | 100% | 98% | 93.6% | 103% | 111% | 108% | 93.4% | 111% | 96% | 101% | 110% | 98.5% | 94.1% | 95.2% | 85.3% | 99% | 84.6% | 93.2% | -78.4% (active)
Nc1nc(N)c2nc(-c3cccc(O)c3)c(-c3cccc(O)c3)nc2n1 | 80.8% | 28.5% | 91.3% | 96.5% | 70.8% | 58.2% | 89.8% | 81.7% | 65.4% | 87.5% | 92% | 68% | 39.9% | 70.8% | 71.6% | 76.6% | 89.1% | 83% | 89.6% | 85.2%
O=[N+]([O-])c1cc(Br)cc2c1[nH]c1ccc(Br)cc12 | 77.1% | 55.5% | 66.3% | 58.4% | 43.6% | 73.4% | 49.9% | 84.6% | 88.7% | 70.5% | 81.8% | 58.8% | 19.9% | 81.1% | 58.4% | 60% | 88.1% | 67.7% | 38% | 89.8%
CC(=O)Nc1cccc(-n2c(=O)n(C3CC3)c(=O)c3c(Nc4ccc(I)cc4F)n(C)c(=O)c(C)c32)c1 | 53% | 25.5% | -0.925% (active) | 18.6% | -15.2% (active) | 53% | 82.6% | 41.1% | -21.9% (active) | 1.71% (active) | 45.4% | 5.59% (active) | 43% | 48.3% | 39.9% | 63.7% | 32.7% | -6.11% (active) | 14% | -4.75% (active)
Cc1cc(Oc2ccccc2)ccc1Nc1ncnc2ccc(-c3cnc(Cl)c(NS(C)(=O)=O)c3)cc12 | 32.1% | 54.3% | 0.126% (active) | 17.4% | -31.6% (active) | 35.4% | 5.34% (active) | -15.3% (active) | 6.42% (active) | 19.5% | 21.6% | 15.8% | 0.0921% (active) | 32.4% | 29.4% | 25.3% | -25.3% (active) | 10.5% | -3.68% (active) | 7.7% (active)
COC1CCC(N2C(=O)CNc3ncc(-c4ccc(C(C)(C)O)nc4)nc32)CC1 (stereo not given) | 4.44% (active) | 4.22% (active) | -17.6% (active) | 14.2% | -28.5% (active) | 18.5% | -15.4% (active) | -21.9% (active) | -15.8% (active) | 2.03% (active) | 10.1% | 5.39% (active) | -22.7% (active) | 13.5% | 2.23% (active) | 8.06% (active) | -45.2% (active) | -21% (active) | 2.43% (active) | -8.74% (active)
COc1ccc(-c2ccc3ncc4c(c3c2)n(-c2ccc(N3CCNCC3)c(C(F)(F)F)c2)c(=O)n4C)cn1 | -89.4% (active) | -48.2% (active) | -75.3% (active) | -77.4% (active) | -83.2% (active) | -76.3% (active) | -91.8% (active) | -84.7% (active) | -72.2% (active) | -83.2% (active) | -78.6% (active) | -78.2% (active) | -95.1% (active) | -74.2% (active) | -85.5% (active) | -84.1% (active) | -92.4% (active) | -74.7% (active) | -82% (active) | -76.6% (active)
Cc1ccc(-[n+]2c3cc(N)c(C)cc3nc3cc(C)c(Nc4ccccc4)cc32)cc1 | -79.3% (active) | -22.7% (active) | -58% (active) | -70% (active) | -98.7% (active) | -88.6% (active) | -39.2% (active) | -77% (active) | -48.8% (active) | -93.3% (active) | -69.8% (active) | -73.9% (active) | -68.5% (active) | -82.3% (active) | -75.1% (active) | -29.1% (active) | -100% (active) | -73.5% (active) | -100% (active) | -69.6% (active)
N[C@@H]1CCCN(c2c(/C=C3\SC(=O)NC3=O)cccc2-c2ccccc2)C1 | 70.4% | 33.1% | 55.6% | 55.8% | 54.6% | 43% | 5.44% (active) | -24.7% (active) | 44.7% | 54.3% | 63.9% | 55% | -14.1% (active) | 1.97% (active) | 13.9% | 47.5% | 55% | 62.2% | 72.6% | 73.8%
